Compounds without any hit were thinned out: in the full panel of roughly 83,000, 20% have a hit.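 Method: cells in 96-well plates; compound added at one concentration; 48 h incubation; percent growth measured; values under 10 scored active.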 Calls of active or inactive are those of the source.

The subject of the experiment is 786-0 renal. Nature of the experiment: NCI-60 one-dose screen, 48 h (100 = growth as untreated, 0 = no growth, -100 = all killed). The note with it: 10 µM unless noted.
In the case of `Clc1nnc2c3ccccc3ccn12`, the growth is 99.3% (inactive).
Consider `COc1ccc(-c2nn(C(=O)NCCN(C)C)cc2-c2ccncc2)cc1Cl`, for which the growth is 34.8% (inactive).
`CCN1C(=O)N(CC)C2C1NN=c1s/c(=C\c3ccco3)c(=O)n12` (stereo unspecified): the growth was 25% (inactive).
Turning to `CC(C)N(C(=S)SSC(=S)N(C(C)C)C(C)C)C(C)C`, the growth is 101% (inactive).
The figure for `CC(C)=CC[C@@H]1CC2(CC=C(C)C)C(=O)C(OC3(C(=O)c4ccccc4)C(=O)C4(CC=C(C)C)C[C@@H](CC=C(C)C)C(C)(C)C(CC=C(C)C)(C4=O)C3=O)(C(=O)c3ccccc3)C(=O)C(CC=C(C)C)(C2=O)C1(C)C` (stereo partly specified) is 11.6% (inactive); for `CCCCCCCCCCCCCCCC1=NCCN1` it is 78.8% (inactive).
On to `COc1cc([N+](=O)[O-])cc(OC)c1OC`, for which the growth was 104% (inactive).
In the case of `NNC(=O)CSc1nc2scc(-c3ccccc3)c2c(=O)n1-c1ccccc1`, the growth is 86.8% (inactive).
On to `C=CCN(CC#N)CC=C`, for which the growth is 107% (inactive).
In the case of `CCOC(=O)Cn1c(-c2nonc2NC(=O)c2ccccc2F)nc2ccccc21`, the growth was 46.4% (inactive).
Consider `CCCCCCCOc1cccc(/C=C2\N=C3SCCCN3C2=O)c1`, for which the growth is 92.5% (inactive).
The same measure for `Cc1c2c(cc3c1[nH]c1ccccc13)C=NCC2`: 80.8% (inactive); for `COc1cc(OC)c(Cl)cc1N`: 111% (inactive).
In the case of `CS(=O)(=O)c1ccc(C(=O)Nc2ccc(Cl)c(-c3ccccn3)c2)c(Cl)c1`, the growth is -41.2% (active).
For `Cc1cc([N+](=O)[O-])c(C)cc1N`, the growth is 103% (inactive).
`COc1cnc2c(c1)C(=O)c1c-2n(CCCN2CCNCC2)c(=O)c2cc(Cl)ccc12`: the growth is -81.1% (active).
As to `COc1cc(/C=C2\CN(C(=O)OC(C)(C)C)C/C(=C\c3ccc(O)c(OC)c3)C2=O)ccc1O`, the growth was 93.3% (inactive).
The figure for `CCN1C(=O)C(C)C=C(C)C=C1C` (stereo unspecified) is 115% (inactive); for `COCc1nc(NS(=O)(=O)c2ccc(N)cc2)nc(C)c1Br` it is 100% (inactive).
Consider `O=c1c2cc(Br)cc(Br)c2nc(-c2ccc(Cl)cc2)n1/N=C\c1ccccc1F`, for which the growth is -34% (active).
As to `CCCCCCCCCCCCCC1=NC(C)(C)CN1C(C)C`, the growth was -86.2% (active).
With `CCC(=O)OCc1ccc(OC)cc1`, the growth was 101% (inactive).
In the case of `Fc1ccc(-c2cnc3nonc3n2)c(F)c1`, the growth was 104% (inactive).
Take `O=S(=O)(Nc1ccc2ccccc2c1)N1CCCCC1`: the growth was 70.3% (inactive).
`CCn1c(Cc2ccccc2Nc2c(Cl)cccc2Cl)nnc1SCC(=O)Nc1cccc(OC)c1`: the growth is 89.8% (inactive).
Consider `CCN(CC)CC(=O)Nc1c(C)ccc(N)c1C`, for which the growth was 93.4% (inactive).
As to `C=C1C[C@@]2(C)C(CC[C@]3(C)C2CC=C2C4CC(C)(C)C[C@@H](OC(=O)/C(C)=C\C)[C@]4(C(=O)O)CC[C@]23C)C(C)(C)C1=O` (stereo partly specified), the growth is -77.9% (active).
For `C=C1C(=O)O[C@H]2[C@H]1CC/C(COC(=O)NCc1cccc(OC)c1)=C\CC[C@@]1(C)O[C@@H]21`, the growth is -48.9% (active).
On to `CCCCOc1nc2ccccc2cc1/C=C/c1cc(/C=C/c2cc3ccccc3nc2OCCCC)n(-c2ccccc2)n1`, for which the growth was 107% (inactive).
Turning to `CCCCc1nc(Cl)c(C2CC(c3ccc(S(N)(=O)=O)cc3)=NN2c2cc(Cl)cc(Cl)c2)[nH]1` (stereo unspecified), the growth is 53.6% (inactive).
The figure for `O=C(N/N=C\c1cc(Br)ccc1O)c1ccncc1` is 18.4% (inactive); for `CC(C)C/C=C/C=C/C(=O)N[C@@H](CC(N)=O)C(=O)N[C@@H]1C(=O)N[C@H](c2ccc(O)cc2)C(=O)N[C@H](CCCN)C(=O)N[C@H]([C@@H](C)O)C(=O)N[C@H](c2ccc(O)cc2)C(=O)N[C@H](c2ccc(O)cc2)C(=O)N[C@H]([C@H](C)O)C(=O)N[C@H](Cc2ccccc2)C(=O)N[C@H](CCCN)C(=O)N[C@H](c2ccc(O[C@H]3O[C@@H](CO)[C@@H](O)[C@@H](O)[C@H]3O[C@@H]3O[C@H](CO)[C@H](O)[C@H](O)[C@@H]3O)cc2)C(=O)N[C@H]([C@H](C)O)C(=O)N[C@H](c2ccc(O)cc2)C(=O)NCC(=O)N[C@H](CC(C)C)C(=O)N[C@H](C)C(=O)N[C@H](c2ccc(O)c(Cl)c2)C(=O)O[C@@H]1C(N)=O` it is -48.7% (active).
For the compound `CN(C)c1ccc(/C=C\c2cccc[n+]2C)cc1`, the growth was 69.3% (inactive).
Consider `COC(=O)CSc1ccc(Cl)cc1`, for which the growth was 95.3% (inactive).
Consider `S=C(S)Oc1cccc2cccnc12`, for which the growth is 103% (inactive).
In the case of `O=C1NN(C(=O)c2ccccc2)C(c2ccc(Cl)c(Cl)c2)=C/C1=C\c1ccccc1[N+](=O)[O-]`, the growth is 31.1% [6.75 µM] (inactive).

(Values after PubChem BioAssay (NCI).)
